# The supplement of paper PMC11001985
# Unmarked numbers belong to inactive results.
# Compound: C#CCNC(=O)CCSSCCC(=O)NCCc1ccc(C=O)c(C=O)c1
# Assay: lysine labeling ratio R10:1 (500 µM / 50 µM probe), SILAC-ABPP in living cells; higher = lower intrinsic lysine reactivity toward the probe, active = 2 or less
# Conditions: HeLa; probe concentrations 500 vs 50 µM
# In short: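 An alkyne-tagged lysine probe with a disulfide linker labelled living HeLa cells in PBS at room temperature at either 50 µM or 500 µM, using SILAC light and heavy cells in forward and reverse label swaps. Lysates were mixed, clicked to biotin-azide, trypsin-digested, enriched on neutravidin, DTT-released, alkylated and measured by LC-MS/MS on a TIMS-TOF Pro. Each lysine's R is the filtered median high-probe/low-probe MS1 peptide ratio, combined as the median over forward and reverse replicates, with 20 as the upper limit.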
# UniProt O15230, sequence (O15230 whole entry): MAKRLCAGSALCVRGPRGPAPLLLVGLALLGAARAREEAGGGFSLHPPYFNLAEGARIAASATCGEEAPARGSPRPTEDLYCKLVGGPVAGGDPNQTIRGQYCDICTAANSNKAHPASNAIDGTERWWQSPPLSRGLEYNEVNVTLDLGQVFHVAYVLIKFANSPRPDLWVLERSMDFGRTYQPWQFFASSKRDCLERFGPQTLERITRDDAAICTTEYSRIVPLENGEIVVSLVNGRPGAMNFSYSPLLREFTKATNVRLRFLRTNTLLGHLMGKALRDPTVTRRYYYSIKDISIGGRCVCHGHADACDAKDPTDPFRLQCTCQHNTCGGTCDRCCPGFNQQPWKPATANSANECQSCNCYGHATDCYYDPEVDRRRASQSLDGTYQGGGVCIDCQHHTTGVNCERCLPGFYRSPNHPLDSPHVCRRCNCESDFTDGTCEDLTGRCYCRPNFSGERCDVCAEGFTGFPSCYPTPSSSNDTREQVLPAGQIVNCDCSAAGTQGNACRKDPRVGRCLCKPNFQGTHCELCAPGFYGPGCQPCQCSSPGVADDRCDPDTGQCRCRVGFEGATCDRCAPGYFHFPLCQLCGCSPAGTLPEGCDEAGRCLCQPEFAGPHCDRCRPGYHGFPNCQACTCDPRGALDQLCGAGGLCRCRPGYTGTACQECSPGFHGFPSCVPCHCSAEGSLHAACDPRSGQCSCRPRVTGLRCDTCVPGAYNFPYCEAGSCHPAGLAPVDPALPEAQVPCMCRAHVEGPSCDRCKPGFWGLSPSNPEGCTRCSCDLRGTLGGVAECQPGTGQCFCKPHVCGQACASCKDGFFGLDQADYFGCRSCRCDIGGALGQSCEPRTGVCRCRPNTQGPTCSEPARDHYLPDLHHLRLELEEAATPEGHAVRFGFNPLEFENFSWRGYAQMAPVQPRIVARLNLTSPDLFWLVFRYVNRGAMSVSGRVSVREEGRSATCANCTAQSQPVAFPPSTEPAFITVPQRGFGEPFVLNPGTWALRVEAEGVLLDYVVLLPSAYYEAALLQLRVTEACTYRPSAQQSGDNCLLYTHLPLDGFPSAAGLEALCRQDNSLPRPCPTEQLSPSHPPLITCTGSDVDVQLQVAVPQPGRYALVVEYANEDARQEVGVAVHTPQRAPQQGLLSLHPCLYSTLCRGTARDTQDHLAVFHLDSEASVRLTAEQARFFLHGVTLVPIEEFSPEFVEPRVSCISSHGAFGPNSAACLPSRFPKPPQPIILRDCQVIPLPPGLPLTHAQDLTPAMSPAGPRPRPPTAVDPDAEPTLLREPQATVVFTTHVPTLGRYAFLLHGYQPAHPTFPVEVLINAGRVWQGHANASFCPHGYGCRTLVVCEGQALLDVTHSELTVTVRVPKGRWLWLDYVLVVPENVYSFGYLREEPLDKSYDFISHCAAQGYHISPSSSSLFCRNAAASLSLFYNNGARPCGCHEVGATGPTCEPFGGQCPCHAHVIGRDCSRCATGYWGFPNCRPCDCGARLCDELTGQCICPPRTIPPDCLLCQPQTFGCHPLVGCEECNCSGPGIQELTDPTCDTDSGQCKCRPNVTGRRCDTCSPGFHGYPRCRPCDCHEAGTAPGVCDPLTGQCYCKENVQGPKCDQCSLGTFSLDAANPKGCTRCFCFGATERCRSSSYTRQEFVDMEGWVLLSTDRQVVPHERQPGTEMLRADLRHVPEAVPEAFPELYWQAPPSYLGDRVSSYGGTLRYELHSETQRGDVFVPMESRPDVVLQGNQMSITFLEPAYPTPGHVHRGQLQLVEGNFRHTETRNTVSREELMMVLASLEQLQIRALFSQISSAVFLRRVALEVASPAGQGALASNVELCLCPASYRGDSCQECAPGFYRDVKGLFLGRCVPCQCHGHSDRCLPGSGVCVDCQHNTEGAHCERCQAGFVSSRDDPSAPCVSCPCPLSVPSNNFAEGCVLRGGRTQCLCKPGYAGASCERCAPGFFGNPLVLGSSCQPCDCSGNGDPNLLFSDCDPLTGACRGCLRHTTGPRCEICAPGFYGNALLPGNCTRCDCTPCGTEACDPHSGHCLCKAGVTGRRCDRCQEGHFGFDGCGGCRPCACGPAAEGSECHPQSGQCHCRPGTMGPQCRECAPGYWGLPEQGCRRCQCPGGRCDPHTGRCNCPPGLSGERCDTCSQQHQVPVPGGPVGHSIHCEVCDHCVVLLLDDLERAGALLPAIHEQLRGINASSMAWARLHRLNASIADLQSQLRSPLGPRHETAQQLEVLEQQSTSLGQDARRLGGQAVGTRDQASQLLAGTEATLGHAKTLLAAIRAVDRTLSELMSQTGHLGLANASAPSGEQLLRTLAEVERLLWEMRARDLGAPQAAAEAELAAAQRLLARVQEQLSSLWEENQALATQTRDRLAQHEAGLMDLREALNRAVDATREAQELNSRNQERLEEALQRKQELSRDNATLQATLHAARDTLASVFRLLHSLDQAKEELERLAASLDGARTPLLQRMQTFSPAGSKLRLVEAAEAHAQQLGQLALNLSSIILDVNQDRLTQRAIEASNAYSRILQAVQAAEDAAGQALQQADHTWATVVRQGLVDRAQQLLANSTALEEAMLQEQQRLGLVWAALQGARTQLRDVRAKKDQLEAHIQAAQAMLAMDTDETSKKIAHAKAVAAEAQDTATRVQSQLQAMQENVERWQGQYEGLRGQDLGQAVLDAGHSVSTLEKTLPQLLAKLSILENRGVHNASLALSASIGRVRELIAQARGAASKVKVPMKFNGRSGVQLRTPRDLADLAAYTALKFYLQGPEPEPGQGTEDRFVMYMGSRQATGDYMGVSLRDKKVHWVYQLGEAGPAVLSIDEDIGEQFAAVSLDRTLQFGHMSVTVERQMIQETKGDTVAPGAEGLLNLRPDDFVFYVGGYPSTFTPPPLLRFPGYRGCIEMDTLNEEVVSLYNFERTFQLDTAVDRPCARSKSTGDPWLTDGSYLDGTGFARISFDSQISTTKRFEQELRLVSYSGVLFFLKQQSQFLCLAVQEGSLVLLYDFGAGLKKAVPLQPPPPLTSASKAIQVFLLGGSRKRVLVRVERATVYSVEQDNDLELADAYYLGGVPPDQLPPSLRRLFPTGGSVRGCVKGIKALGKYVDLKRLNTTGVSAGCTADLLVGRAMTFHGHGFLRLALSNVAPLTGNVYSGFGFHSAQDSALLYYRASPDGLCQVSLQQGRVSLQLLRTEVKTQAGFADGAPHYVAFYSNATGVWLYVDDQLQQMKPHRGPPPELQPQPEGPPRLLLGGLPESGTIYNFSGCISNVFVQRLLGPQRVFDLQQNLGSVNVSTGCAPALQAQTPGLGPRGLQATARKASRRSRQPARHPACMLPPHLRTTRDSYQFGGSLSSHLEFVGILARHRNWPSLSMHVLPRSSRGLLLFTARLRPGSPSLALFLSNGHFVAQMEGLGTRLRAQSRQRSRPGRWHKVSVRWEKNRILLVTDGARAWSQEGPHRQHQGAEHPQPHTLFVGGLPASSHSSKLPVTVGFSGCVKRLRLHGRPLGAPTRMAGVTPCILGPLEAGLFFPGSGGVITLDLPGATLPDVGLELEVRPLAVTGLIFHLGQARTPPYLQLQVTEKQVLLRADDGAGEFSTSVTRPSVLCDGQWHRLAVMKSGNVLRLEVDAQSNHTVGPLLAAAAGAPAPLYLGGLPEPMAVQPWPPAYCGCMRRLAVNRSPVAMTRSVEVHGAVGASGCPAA
# UniProt P62937, sequence (P62937 whole entry, looked up): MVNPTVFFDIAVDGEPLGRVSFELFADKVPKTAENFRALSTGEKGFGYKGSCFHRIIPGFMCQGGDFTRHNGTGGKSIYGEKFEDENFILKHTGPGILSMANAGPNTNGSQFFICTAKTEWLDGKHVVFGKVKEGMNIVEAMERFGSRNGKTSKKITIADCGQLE
# UniProt O60245, sequence (O60245 whole entry): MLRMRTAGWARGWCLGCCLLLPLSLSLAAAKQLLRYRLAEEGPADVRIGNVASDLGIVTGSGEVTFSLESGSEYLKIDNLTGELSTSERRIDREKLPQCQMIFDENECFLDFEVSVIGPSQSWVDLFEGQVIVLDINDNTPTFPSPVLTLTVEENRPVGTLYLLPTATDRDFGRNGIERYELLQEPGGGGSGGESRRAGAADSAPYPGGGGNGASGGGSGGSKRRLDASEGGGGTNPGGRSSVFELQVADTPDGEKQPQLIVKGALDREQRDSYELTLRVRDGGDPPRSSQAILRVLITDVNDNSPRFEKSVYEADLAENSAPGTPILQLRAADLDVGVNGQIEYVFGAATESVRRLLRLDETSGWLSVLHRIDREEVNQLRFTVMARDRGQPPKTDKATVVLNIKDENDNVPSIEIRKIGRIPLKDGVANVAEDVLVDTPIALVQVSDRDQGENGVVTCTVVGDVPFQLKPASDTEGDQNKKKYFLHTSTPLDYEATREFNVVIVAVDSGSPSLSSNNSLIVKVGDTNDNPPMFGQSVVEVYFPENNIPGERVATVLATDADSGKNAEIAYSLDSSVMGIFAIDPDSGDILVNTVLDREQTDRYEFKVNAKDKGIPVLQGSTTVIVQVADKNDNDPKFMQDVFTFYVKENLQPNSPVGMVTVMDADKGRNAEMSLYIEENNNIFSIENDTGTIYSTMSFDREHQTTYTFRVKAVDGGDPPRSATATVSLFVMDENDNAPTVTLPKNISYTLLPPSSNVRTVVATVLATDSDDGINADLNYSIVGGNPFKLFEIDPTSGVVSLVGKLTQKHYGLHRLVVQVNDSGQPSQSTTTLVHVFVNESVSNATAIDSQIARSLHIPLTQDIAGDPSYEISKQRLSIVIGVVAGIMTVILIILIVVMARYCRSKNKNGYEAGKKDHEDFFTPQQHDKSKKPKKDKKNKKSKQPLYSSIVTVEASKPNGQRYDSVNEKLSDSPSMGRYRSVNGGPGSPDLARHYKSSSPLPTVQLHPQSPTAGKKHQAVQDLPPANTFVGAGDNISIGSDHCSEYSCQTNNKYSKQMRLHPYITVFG
row,Target,lysine labeling ratio R10:1
1,UniProt P62888 (lysine site: K9),2.95
2,GPI (lysine site: K454) (UniProt P06744),2.77
3,UniProt Q15149 (lysine site: K746),2.49
4,UniProt Q9NYQ6 (lysine site: K1830),0.925 (active)
5,UniProt O60245 (lysine site: K310),2.88
6,TMEM109 (lysine site: K46) (UniProt Q9BVC6),3.23
7,UniProt Q8N441 (lysine site: K154),1.13 (active)
8,ENG (lysine site: K513) (UniProt P17813),4.09
9,PPIA (lysine site: K31) (UniProt P62937),3.16
10,LAMA5 (lysine site: K1227) (UniProt O15230),2.71
11,L1CAM (lysine site: K180) (UniProt P32004),1.59 (active)
12,VIM (lysine site: K120) (UniProt P08670),10
13,CLU (lysine site: K222) (UniProt P10909),0.58 (active)
14,FLNA (lysine site: K1801) (UniProt P21333),3.7
15,NUMA1 (lysine site: K645) (UniProt Q14980),1.09 (active)
16,DNAJA3 (lysine site: K391) (UniProt Q96EY1),1.5 (active)
17,INSR (lysine site: K511) (UniProt P06213),2.12
